Screens deposited in PubChem BioAssay by several laboratories.
Mtb FBA inh: Mtb FBA enzyme inhibitors, primary screen, biochemical, fluorescence, strain H37Rv. 360,000 tested, 2.3% active. purified M. tuberculosis FBA, fluorescence read-out. inhibition, % at 1 µM. AID 588726, 2011. Fructose-bisphosphate aldolase (Mycobacterium tuberculosis (strain ATCC 25618 / H37Rv)), …; in the data active means inhibition above about 27%;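 further: 0% = vehicle and 100% = reference inhibitor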
Target sequence (P9WQA3 whole entry, looked up): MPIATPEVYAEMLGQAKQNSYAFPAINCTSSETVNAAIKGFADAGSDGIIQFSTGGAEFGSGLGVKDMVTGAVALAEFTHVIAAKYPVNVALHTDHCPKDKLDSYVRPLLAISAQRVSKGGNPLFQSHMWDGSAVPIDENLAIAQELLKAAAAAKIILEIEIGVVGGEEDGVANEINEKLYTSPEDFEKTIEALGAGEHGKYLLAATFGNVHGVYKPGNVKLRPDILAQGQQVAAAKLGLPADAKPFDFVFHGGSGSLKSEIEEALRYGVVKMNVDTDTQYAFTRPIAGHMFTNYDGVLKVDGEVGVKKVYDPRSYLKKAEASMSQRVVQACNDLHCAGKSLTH
GDH-TPI counter: GDH-TPI coupling enzyme inhibitors, primary screen, artefact control for M. tuberculosis FBA inhibitor project, biochemical, absorbance, full deck. inhibition, % at 4.8 µM. GDH-TPI coupled enzyme counterscreen, NADH absorbance. 360,000 tested, 1.2% active; in the data active means inhibition above about 30%;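 further: 0% = DMSO wells and 100% = wells lacking the enzyme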
Mtb UGM inh: M. tuberculosis UGM enzyme inhibitors, primary screen, biochemical, fluorescence polarization, single point. UDP-galactopyranose mutase (Mycobacterium tuberculosis (strain ATCC 25618 / H37Rv)), …. purified UGM, fluorescence polarization probe displacement. inhibition, % at 10 µM. 320,000 tested, 0.06% active. AID 504406, 2011; in the data active means inhibition above about 10%, passing the limit was not always enough
Rv3671c inh: Rv3671c serine protease inhibitors, primary screen, biochemical, fluorescence polarization, M. tuberculosis H37Rv. inhibition, % at 5.96 µM. AID 2606, 2010. 320,000 tested, 0.048% active. P9WHR9; in the data active means inhibition above about 38%;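 further: extracellular domain of Rv3671c used as enzyme; 0% = enzyme with DMSO and 100% = no enzyme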
Mtb bLac sens: beta-lactam sensitization of Mtb H37Rv, H37Rv | M. tuberculosis H37Rv growth with meropenem, percent inhibition | 330,000 tested, 0.27% active | inhibition, % at 25 µM; call rule not given here;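 further: growth measured after seven days incubation then overnight dye step; 0% = bacteria only wells and 100% = bacteria with antibiotic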
Starred values were filed as active, the others as inactive; ? = inconclusive; nt = not tested or not shown; + = active, no number. An excerpt weighted towards active compounds, which were near 3.5% of everything screened.

SMILES | Mtb FBA inh | GDH-TPI counter | Mtb UGM inh | Rv3671c inh | Mtb bLac sens
COc1ccc(OC)c(NC(=O)CCN2CCN(C/C=C/c3ccccc3)CC2)c1 | 2 | -1 | 1 | 4 | 0
Cc1nc2nc(-c3ccc(Cl)cc3)cn2nc1C | 142* | -5 | -1 | 13 | -2
COc1ccc(CNC(=O)Nc2ccc3c(c2)c(=O)n(C)n3Cc2cc(C)cc(C)c2)cc1 | 168* | 11 | nt | nt | nt
CC(=O)c1ccc(-c2ccc(C(=O)NCC3CCCO3)o2)cc1 (configuration not stated) | + | 17 | nt | 1 | -2
O=C(Nc1ccc(F)cc1)Nc1nnc(-c2ccncc2)s1 | 1 | 35* | 2 | 10 | -3
O=C(Nc1ccccc1[N+](=O)[O-])C1=C(O)CCn2c1nc1ccccc12 | 1 | 39* | 1 | 4 | 7
CCOC(=O)C1=C(COC(=O)Cc2ccc(Br)cc2)NC(=O)NC1C (configuration not stated) | 0 | 2 | 0 | -7 | -7
O=C(NN=Cc1ccc(N(CCCl)CCCl)cc1)C(=O)c1c[nH]c2ccccc12 | -2 | 43* | nt | nt | nt
COCCCNC(=O)C[C@H]1C[C@H](C(=O)N2CCOCC2)[C@@]2(CCC3CCCC3)c3[nH]c4cc(-c5ccco5)ccc4c3CCN2C1=O | 18 | 2 | nt | nt | nt
C/C(=N/NC(=O)c1ccco1)c1ccc(Br)s1 | -1 | 43* | 0 | nt | 3
CC(=O)C1=C(O)C(=CC=Cc2ccccc2)OC1=O | 2 | 31* | nt | nt | nt
CCOC(=O)C1=C(COC(=O)C2CC(=O)N(CCc3ccccc3)C2)NC(=O)NC1C (configuration not stated) | -1 | 7 | 0 | -5 | -7
CCn1cc(CN2CCC(n3nccc3NC(=O)c3ccc4c(c3)OCO4)CC2)c(C)n1 | -2 | 0 | 0 | -4 | ?
O=C(N=c1nc2ccccn2s1)c1ccccc1 | 2 | 32* | -1 | -4 | 5
N#C/C(=C\c1ccc(N2CCOCC2)cc1)c1ccccc1 | 4 | 29 | 2 | -2 | 48
CCN(CC)Cc1c(O)c(Cl)cc2c3c(c(=O)oc12)CCCC3 | + | 15 | 3 | -3 | 2
Cn1cc(CN2CCC(n3nccc3NC(=O)C3CCCC3)CC2)cn1 | 0 | -5 | 1 | nt | -4
Fc1ccc(/C=N/Nc2cc(N3CCOCC3)ncn2)cc1 | 1 | 16 | 2 | -1 | -6
COc1ccc(-c2c(-c3cc(OC)cc(OC)c3)n(C)c3ccc(Br)cc23)cc1 | 10 | 9 | 1 | 12 | -5
COc1ccccc1-c1coc2c(CN3CCCCC3C)c(O)ccc2c1=O (configuration not stated) | 135* | 30 | 0 | -2 | 4
CCC(CC)COC(=O)C1=C(C)NC(=O)NC1c1ccc(N(C)C)cc1 (configuration not stated) | 184* | -2 | -1 | 5 | 1
COc1ccc2[nH]c3c(NCCN4CCCCC4)ncnc3c2c1 | 25 | 15 | 1 | 3 | 12
Cc1cc(N2CCOCC2)nc2ccc(NC(=O)C3CCCCC3)cc12 | 13 | 2 | nt | nt | nt
CC(=O)c1ccc(-c2cccs2)s1 | + | 10 | -4 | 15 | 3
O=S(=O)(Nc1nc2ccccc2nc1NCc1ccco1)c1ccc(F)cc1 | 12 | 34* | 0 | -5 | -4
SMILES | Mtb FBA inh | GDH-TPI counter | Mtb UGM inh | Rv3671c inh | Mtb bLac sens
CNc1cncc(-c2cccc(C(=O)NCCN(C)C)c2)n1 | 121* | 15 | nt | nt | nt
O=c1[nH]c(/C=C\c2ccc(O)c(O)c2)nc(O)c1[N+](=O)[O-] | -6 | 30 | 1 | nt | 1
CCN(CC(=O)Nc1ccccc1C(F)(F)F)C(=O)c1ccc(N2C(=O)CCC2=O)cc1 | 2 | -1 | 1 | -2 | -11
CC1Oc2ccccc2N(CC(=O)NCCCN2CCOCC2)C1=O (configuration not stated) | 0 | 0 | -1 | 2 | -4
COc1ccc2oc(C(=O)OCC(=O)NCc3ccco3)c(C)c2c1 | 27 | 2 | -4 | -5 | 1
CCN(CC)CCn1c2c(c(SCC(=O)Nc3cc(C)on3)nc1=O)CCCC2 | 3 | 9 | -1 | -2 | -4
COc1ccccc1NS(=O)(=O)c1cccc(C(=O)N/N=C/c2ccc(C)o2)c1 | -1 | 41* | -1 | 2 | -3
Cc1cccn2c(=O)c3cc(C(=O)NCCC4=CCCCC4)n(C)c3nc12 | 12 | 6 | -1 | 9 | 5
Cc1ccccc1CS(=O)(=O)CC(O)CN1CCCC1=O (configuration not stated) | + | 0 | -4 | -11 | -6
N#Cc1nc(-c2ccccc2F)oc1NCc1cccc2c1OCO2 | 14 | 13 | 1 | -15 | 3
Cn1cccc1/C=N/NC(=O)c1ccccn1 | -1 | 31* | -4 | 6 | 99
CCC(=O)Nc1nnc(S(=O)(=O)N(C)Cc2ccco2)s1 | -1 | 6 | 0 | 3 | 1
CNc1cnc(-c2ccc(F)c(F)c2F)cn1 | 166* | 10 | nt | nt | nt
CCOC(=O)c1ccc(-c2ccc(CO)o2)cc1 | + | 19 | -2 | -4 | -5
CCN1CCN(c2nc(N)c([N+](=O)[O-])c(Nc3cccc(C)c3)n2)CC1 | 1 | 35* | -1 | -9 | -2
CCc1ccc(NC(=O)CCCNC(=O)Cn2cnc3sc(C)c(C)c3c2=O)cc1 | 3 | -4 | -2 | 8 | 9
COc1ccccc1/C=C/C=N/NC(=O)CN1CCN(S(=O)(=O)c2ccc(C)cc2)CC1 | -5 | 33* | 0 | 3 | 0
Cc1cccc(C(=O)NC2CC3CCCC(C2)N3Cc2ccccc2)c1 (configuration not stated) | 1 | 0 | 0 | -3 | -7
c1ccc(CCNCc2cccnc2)cc1 | 0 | 3 | 1 | 4 | -6
CCOC(=O)c1ccc(-c2c(C)cc3oc(=O)cc(-c4ccccc4)c3c2C)cc1 | -3 | 4 | nt | nt | nt
N#Cc1cc2c(=O)n3ccccc3nc2n(Cc2ccco2)c1=NC(=O)c1ccco1 | 168* | 16 | -1 | -9 | -1
